Most compounds without a hit are left out; they make up all but 2.2% or so of the library.
SKN-1 block – inhibitors of C. elegans SKN-1. C. elegans VP596 Pgst-4::GFP/RFP ratio, acrylamide-induced, 24 h. inhibition, % at 21.8 µM. 0.49% of 360,000 active;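 active = interference check ratio from 0.5 to 1.5 plus GFP to RFP signal ratio inhibition reaching or exceeding a fixed threshold, cut at about 30% in these data, passing the limit was not always enough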
sPLA2-III inh – Inhibits HGIII-sPLA2 liposome hydrolysis, primary screen. Q9NZ20. QFRET BODIPY PC-A2 liposome hydrolysis, fluorescence. inhibition, % at 12.2 µM. 0.56% of 370,000 active. AID 743126;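 active = inhibition above mean plus 3 SD of compounds lying within the high and low control bounds, cut at about 19% in these data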;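 note: 0% = median of test compound wells and 100% = no enzyme DMSO wells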
Target sequence (Q9NZ20 whole entry, looked up): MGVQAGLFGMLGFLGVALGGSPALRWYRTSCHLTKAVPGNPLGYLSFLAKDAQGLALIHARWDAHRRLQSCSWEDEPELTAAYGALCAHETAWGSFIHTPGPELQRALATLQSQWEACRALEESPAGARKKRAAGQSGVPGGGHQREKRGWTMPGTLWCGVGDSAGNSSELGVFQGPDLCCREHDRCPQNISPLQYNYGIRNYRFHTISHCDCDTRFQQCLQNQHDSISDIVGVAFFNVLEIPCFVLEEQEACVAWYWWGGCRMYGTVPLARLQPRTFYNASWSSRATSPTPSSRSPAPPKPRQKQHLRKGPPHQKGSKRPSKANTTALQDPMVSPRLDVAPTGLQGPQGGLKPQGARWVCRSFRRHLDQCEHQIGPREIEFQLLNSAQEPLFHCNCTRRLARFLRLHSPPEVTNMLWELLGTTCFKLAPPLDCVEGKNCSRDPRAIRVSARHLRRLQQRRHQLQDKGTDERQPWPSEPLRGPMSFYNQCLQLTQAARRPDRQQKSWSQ
SUMO Mot1 rescue – blocks SUMOylation pathway, rescuing yeast Mot1-301 growth; S. cerevisiae Mot1-301 growth rescue, ATP luminescence, 38.5C; percent above DMSO median, 100 means doubled; growth rescue, % at 18.8 µM; 1% of 320,000 active; AID 2716;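 active = every valid replicate shows activation above 250% relative to neutral control wells; inactive = the rest, any valid replicate at or below 250%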;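 note: OY570 slx delta 5 strain wells were the positive control but not used for scaling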
Efflux pump mplx – blocks antifungal efflux pumps in multiplex yeast assay | inhibition, % at 10 µM | 0.44% of 330,000 active | S. cerevisiae Candida pump triplex, Nile Red efflux;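 active = plate passing quality check with inhibition over a set limit, or well fluorescence over plate mean plus 4 SD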;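 note: Nile Red retained in pooled yeast measured as flow cytometry median fluorescence; 0% = buffer negative control and 100% = Enniatin B positive control; higher means more Nile Red kept so more efflux inhibition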
Numbers without * were called inactive; / = not tested or not shown.

SMILES	SKN-1 block	sPLA2-III inh	SUMO Mot1 rescue	Efflux pump mplx
CCC(=O)N1CCc2cc(S(=O)(=O)CCC(=O)Nc3ccc(C)cn3)ccc21	6	-1	-15	0
CCn1c(SCC(=O)Nc2ccc(S(=O)(=O)Nc3cc(C)nc(C)n3)cc2)nc2sc(C)c(C)c2c1=O	/	-13	/	/
CCNc1nc(NCC)nc(N(n2cnnc2)S(=O)(=O)c2ccc(C)cc2)n1	-1	2	310*	0
COC(=O)C1=C(C)N(C)C(=NCc2ccc3c(c2)OCO3)NC1c1ccccc1 (centres undefined)	/	-1	/	/
Cc1cccc(C)c1OCC(O)CN(Cc1ccccc1O)C1CCCCC1 (centres undefined)	37*	1	13	0
Cc1nc(NC(=O)c2cccs2)ccc1Br	36*	1	-5	0
CCOC(=O)c1ccccc1NC(=O)Cc1ccccc1OC	50*	5	391*	0
c1ccc(-c2cc3nccc(-c4ccccn4)n3n2)cc1	39*	5	13	0
CNC(=S)NNc1nc(-c2ccccc2)c2cc(Cl)ccc2n1	4	13	118	0
Cc1ccc(OCC(=O)O)c(-n2nc3ccccc3n2)c1	3	1	340*	0
O=P(c1ccccc1)(c1ccccc1)c1ccc(O)cc1	4	8	349*	0
Cc1ccc(/C=C/c2ccc3cccc(O)c3n2)s1	35*	2	-1	0
N#CC1=C(N)N(c2ccc(F)cc2)C2=C(C1c1ccc(O)cc1)S(=O)(=O)CC2 (centres undefined)	35*	-27	/	/
CCN1CCCC1CNC(=O)c1c(O)c2c([nH]c1=O)CCCC2 (centres undefined)	17	-5	8	0
COc1cc2c(cc1OC)C(c1ccccc1)N(C(=O)CCl)CC2 (centres undefined)	34*	3	35	0
CN(C)c1ccc(/C=C(/C#N)C(=O)Nc2nc3c(s2)CCN(Cc2ccccc2)C3)cc1	48*	-11	/	/
COc1ccc(NC(=S)Nc2ccc(Oc3ccccc3)cc2)cc1	-2	-7	277*	0
CCCNC(=O)c1ccc2c(c1)C1C3CCC(C3)C1C(c1ccccc1)N2 (centres undefined)	48*	1	-8	0
Cc1ccc2[nH]c(C(F)(F)F)cc(=O)c2c1	7	0	342*	0
N#Cc1ccc(CC(=O)c2ccccc2)[nH]c1=O	44*	-25	/	/
c1ccc(CSc2ncnc3ccccc23)cc1	59*	-4	-15	0
Cc1ccc(C(=O)CC(C(=O)O)P(=O)(c2ccccc2)c2ccccc2)cc1 (centres undefined)	2	-2	0	0
CCn1c(SCC(=O)N/N=C\c2ccccc2OCC(=O)O)nnc1-c1ccc(Cl)cc1	-3	1	34	0
NS(=O)(=O)c1ccc(CCNc2ncnc3c2c(-c2ccccc2)cn3-c2ccc(F)cc2)cc1	18	-18	-6	0
COC(=O)c1cc2c(c3c4cc(F)ccc4n(S(=O)(=O)c4cccc(C)c4)c13)C(=O)N(Cc1ccc(N(C)C)cc1)C2	/	8	/	/
SMILES	SKN-1 block	sPLA2-III inh	SUMO Mot1 rescue	Efflux pump mplx
O=c1cc(-c2ccccc2Cl)c2c([nH]1)CCC2	67*	-4	0	0
Cn1c(=O)c2ncn(CC(=O)Nc3ccc4c5c(cccc35)CC4)c2n(C)c1=O	42*	-11	-16	1
Cc1onc(-c2c(Cl)cccc2Cl)c1C(=O)NCc1ccccn1	-8	4	8	0
Oc1cccc(/C=C/c2ccc3cccc(O)c3n2)c1	46*	-35	-3	0
COc1ccc(N2C(=O)/C(=C/c3ccc([N+](=O)[O-])cc3)C=C2c2ccccc2)cc1	40*	2	-11	0
COC(=O)CN1C(=O)COc2ccc(S(=O)(=O)N3CCCCCC3)cc21	9	6	-10	0
COc1cccc(C(=O)NCCCn2ccnc2)c1	6	1	/	0
CCN(CC)CCNC(=O)c1ccc2c(c1NCCO)C(=O)c1ccccc1C2=O	42*	10	21	0
Cc1cc(O)cc(O)c1C(=O)Cc1cscn1	15	-3	353*	0
O=C(OCc1ccccc1)N1CCC2CC1c1cc(N3CCN(C(=S)NCCc4ccccc4)CC3)ccc12 (centres undefined)	9	-1	/	/
Nc1nc(Cl)cc(NCCc2ccc(O)cc2)n1	-5	-5	-7	0
Cc1ccc(C(=O)O/N=C(\N)c2cccc([N+](=O)[O-])c2)cc1	6	2	-15	0
CN(C)S(=O)(=O)c1cccc(C(=O)Nc2ccccc2)c1	11	-1	-27	0
C=CCN1C(=O)c2n[nH]c(C(C)C)c2C1c1ccc(C)cc1 (centres undefined)	/	9	/	/
COc1ccc(Nc2nc(C(=O)NCCCN3CCOCC3)cs2)cc1	33*	2	-3	0
O=C(NCc1ccc(F)cc1)c1cccs1	-7	12	318*	0
CC(=O)Nc1cccc(NC=C(C#N)C#N)c1	-7	2	-6	0
CCOC(=O)CN1CC23C=CC(O2)C(C(=O)NCc2cccs2)C3C1=O (centres undefined)	37*	5	4	0
N#C/C(=C\c1ccc(N2CCOCC2)cc1)c1ccccc1	48*	5	-10	0
CSc1cccc(NC(=O)c2cccc3cccnc23)c1	65*	-11	-26	0
Cc1nn(-c2ccccc2)c(-c2ccccc2[N+](=O)[O-])c1C(=O)O	13	7	294*	0
CS(=O)(=O)N1N=C(c2cccs2)CC1c1ccccc1O (centres undefined)	41*	-7	-3	0
O=C(Nc1nc2ccccc2[nH]1)c1ccc(Br)o1	-2	35*	18	0
Cc1cc(C)nc(NC(=O)c2cccs2)n1	0	4	19	0
CN1CCN(/N=C/c2ccc(-c3ccccc3)cc2)CC1	79*	-1	83	0
COc1ccc(C2Nc3cccc4cccc(c34)N2)cc1	19	-5	11	0
Cc1cc(C)cc(C(=O)OCCCN(C)C2CN(Cc3cn(Cc4ccccc4Cl)nn3)S(=O)(=O)C2)c1 (centres undefined)	/	-31	/	/
O=C(/C=C/c1cccs1)c1ccc(Br)cc1	37*	1	2	0
Cc1cccc(C)c1NC(=O)C(=O)NCC1CCCN1S(=O)(=O)c1ccccc1 (centres undefined)	5	3	-7	0
CCCCNC(=O)C1CCN(Cc2ccccn2)CC1	14	5	303*	0
